Only a selection was taken, and hits are over-represented in it overall.
Algae TAG accum: increases triacylglycerol in Chlamydomonas reinhardtii. AID 1159537. Chlamydomonas reinhardtii TAG, Nile Red fluorescence, 72 h. calls only at 10 µM (by protocol). 44,000 tested, 0.84% active; call rule not given here;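 further: hits raise Nile Red signal meaning more stored TAG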
Active calls of the source: *; i = inactive; + = active, no number.

SMILES	Algae TAG accum
O=[N+]([O-])c1cccc(CN2CCN(C3CC4CCC3C4)CC2)c1 (stereo not drawn)	i
O=C(Nc1ccc(Cl)cn1)c1cccc(S(=O)(=O)Nc2ccc(Cl)cn2)c1	i
Cc1ccc(OCC(=O)N2CCN(C(=O)C(c3ccccc3)c3ccccc3)CC2)cc1	i
COc1ccc(NC(=O)C(C)Oc2ccc(Cl)cc2Cl)c([N+](=O)[O-])c1 (stereo not drawn)	i
CCc1ccc(CN2CCSCC2)cc1	i
CCOc1cccc(N2C(=O)CC(NCCc3ccc(S(N)(=O)=O)cc3)C2=O)c1 (stereo not drawn)	i
O=[N+]([O-])c1ccccc1S(=O)(=O)N1CCN(c2ccc(F)cc2)CC1	i
Cc1ccc(S(=O)(=O)c2cc3c(=O)n4cc(C)ccc4nc3n(Cc3ccccc3)c2=N)cc1	i
COc1ccc(CN2CCN(c3ccc([N+](=O)[O-])cc3)CC2)cc1OC	i
CC(=O)N(C1=C(N(C)C)C(=O)c2ccccc2C1=O)c1cccc(Cl)c1	i
Cc1c(C(=O)Nc2ccccc2C(N)=O)cccc1[N+](=O)[O-]	i
Nc1ccn(-c2ccccc2)n1	i
Brc1cccc(OCCN2CCOCC2)c1	i
COc1cc(SC)ccc1C(=O)NCc1ccc(S(N)(=O)=O)cc1	i
CN1CCN(CCC(=O)Nc2ccccc2)CC1	i
O=C(Nc1cccc(Cl)c1)c1ccc([N+](=O)[O-])cc1Cl	i
COc1ccc(N(N)Cc2ccccc2)cc1	i
Clc1cc(Br)ccc1OCCOCCN1CCOCC1	+
CN1CCC(N(C)Cc2ccc([N+](=O)[O-])cc2)CC1	i
CN(CC(O)COc1ccc(F)cc1)C1CCCCC1 (stereo not drawn)	+
COc1ccc(Cl)cc1N(CC(=O)NCc1cccnc1)S(=O)(=O)c1ccccc1	i
O=C(Nc1ccc(Cc2ccncc2)cc1)c1ccc([N+](=O)[O-])cc1Cl	+
CCCc1cc(=O)[nH]c(SCC(=O)Nc2ccc(Cl)cc2C)n1	i
COc1cc(N2CCN(S(=O)(=O)Cc3ccccc3)CC2)ccc1[N+](=O)[O-]	i
COc1ccc(-c2nc3c4c5c(sc4ncn3n2)CCCC5)cc1	i
SMILES	Algae TAG accum
Cc1ccc(OCC(O)CN(C)C)cc1 (stereo not drawn)	i
COc1ccccc1NC(=O)N1CCN(c2ccccn2)CC1	+
COc1ccc(NC(=O)C(Cl)Cl)cc1Cl	i
CCCOc1ccc(Br)cc1CC(=O)O	i
CN(Cc1ccc([N+](=O)[O-])cc1)C1CCCCC1	+
Cc1ccccc1OCC(O)CN1CCN(CC(O)COc2ccccc2C)CC1 (stereo not drawn)	i
NC(=O)C1CCCN(Cc2ccccc2Br)C1 (stereo not drawn)	i
CC(=O)C1=C(O)C(=O)N(CCO)C1c1ccc(Br)cc1 (stereo not drawn)	i
O=C1CCC(=O)N1c1ccc(Oc2ccc(Br)cc2)cc1	i
O=C(C1CCN(Cc2ccccc2O)CC1)N(CCO)Cc1ccccc1	i
O=C(Nc1ccccc1Br)C(Cc1ccccc1)N1C(=O)c2ccccc2C1=O (stereo not drawn)	i
CCOc1ccccc1N1CCN(Cc2ccc(N(C)C)cc2)CC1	i
NS(=O)(=O)c1ccc(NC(=O)Nc2ccc(Cl)c(Cl)c2)cc1	i
CCSc1nnc(NC(=O)c2ccc(C)c([N+](=O)[O-])c2)s1	i
CNC(=O)C(=O)NCCN1CCN(C(=O)c2cccc([N+](=O)[O-])c2)CC1	i
O=C(Nc1ccc(NS(=O)(=O)c2ccccc2)cc1)c1ccccc1	i
COc1ccc(C2(C(=O)NC3CCCCC3)CCCC2)cc1OC	i
COc1cc(-c2onc3ccc(Cl)cc23)cc(OC)c1OC	i
CCSc1ccc(C(=O)Nc2ccc(Cc3ccncc3)cc2)cc1[N+](=O)[O-]	+
O=C(Nc1ccc(Cl)c(NC(=O)c2ccco2)c1)c1ccc(I)cc1	i
NC(=O)c1ccc(NC(=O)c2ccc(-c3ccccc3)cc2)cc1	i
Cn1c(NC(=O)c2cccc(F)c2)cc(=O)n(C)c1=O	i
COc1cccc(OCC(=O)Nc2cc(C)on2)c1	i
COc1cccc(CN2CCN(C(=O)C(c3ccccc3)c3ccccc3)CC2)c1OC	i
Cc1ccc(OCCCN2CCOCC2)cc1C	i
SMILES	Algae TAG accum
O=C1CC(N2CCN(c3cccc(Cl)c3)CC2)C(=O)N1c1ccc(F)cc1 (stereo not drawn)	i
Cc1cc(C)c(C)c(OCCCCN2CCOCC2)c1	+
COc1ccc(CNCc2ccc(OC)cc2)cc1	i
COCCC(=O)NC12CC3CC(CC(C3)C1)C2	i
COc1cc(C=O)ccc1OCCCCOc1ccccc1OC(C)C	i
O=C(O)c1cccc(NC(=O)c2ccc(S(=O)(=O)N3CCCCC3)cc2)c1	i
O=C(O)c1ccc(CN2CCN(c3ccc([N+](=O)[O-])cc3)CC2)cc1	i
COc1ccc(S(=O)(=O)N(C)Cc2ccccc2)cc1	i
O=C1CC(N2CCN(Cc3ccc4c(c3)OCO4)CC2)C(=O)N1CCc1ccccc1 (stereo not drawn)	+
Cc1cc(NC(=O)c2ccc(NC(=O)c3ccco3)cc2)no1	i
O=C(CSc1nc2ccccc2o1)c1cccs1	i
COc1cc(SC)ccc1C(=O)N1CCN(C)CC1	i
c1ccc(N2CCN(Cc3ccsc3)CC2)nc1	i
O=[N+]([O-])c1ccccc1S(=O)(=O)N1CCN(CC2CC3C=CC2C3)CC1 (stereo not drawn)	i
CN(CCO)C12CC3CC(CC(C3)C1)C2	i
COc1ccccc1CN1CCC(C(=O)N(CCN(C)C)Cc2ccccc2)CC1	i
O=C1C2CCCC3C4CCCCC4C(NN1c1ccc([N+](=O)[O-])cc1)C23 (stereo not drawn)	i
C=CCc1ccccc1OCC(O)CN1C(C)CCCC1C (stereo not drawn)	i
O=C(CN(c1ccc(F)cc1)S(=O)(=O)c1ccc2c(c1)OCCO2)N1CCCC1	i
C=CCc1ccccc1OCC(O)CN(C)C1CCCCC1 (stereo not drawn)	+
COc1cc(CN2CCCCC2)ccc1O	i
COc1ccc(CN2CCCC3CCCCC32)c(OC)c1OC (stereo not drawn)	i
COc1ccc(CNC(=O)Cc2ccccc2[N+](=O)[O-])cc1	i
Cc1cc(C(C)(C)C)ccc1OCCN1CCOCC1	i
CN1CCN(CCCOc2ccc(Cl)cc2C(C)(C)C)CC1	i
SMILES	Algae TAG accum
CCN1CCN(C/C=C/c2ccccc2)CC1	i
O=c1[nH]c(/C=C/c2cccc(I)c2)c([N+](=O)[O-])c(=O)[nH]1	i
C=CCn1c(SCC(=O)NCCc2ccccc2)nnc1-c1ccc(Cl)cc1Cl	+
CCC(CC)C(=O)Nc1ccccc1Cl	i
Cc1ccc(-c2nnc(-c3ccccc3Cl)o2)cc1	i
Cc1ccc(Cn2cnc3sc4c(c3c2=O)CCC4)c(C)c1	i
CC(CCc1ccc(O)cc1)NC1C2CC3CC(C2)CC1C3 (stereo not drawn)	+
CCC1CCCCN1C(=O)c1ccc(Cl)cc1[N+](=O)[O-] (stereo not drawn)	+
Oc1ccc(Br)cc1CN1CCN(CC2CC3C=CC2C3)CC1 (stereo not drawn)	+
Cc1ccc(C(=O)Nc2ccc(I)cc2C)cc1C	i
O=S(=O)(c1ccc(Cl)c(Cl)c1Cl)N1CCN(c2ccc(F)cc2)CC1	+
c1coc(CN2CCN(C3CCCCCC3)CC2)c1	+
O=[N+]([O-])c1ccc(CN2CCOCC2)cc1	i
O=C(Nc1sc2c(c1C(=O)NC1CCS(=O)(=O)C1)CCCC2)c1ccccc1[N+](=O)[O-] (stereo not drawn)	i
